Assay [1] is described as follows: qHTS for Inhibitors of the Functional Ribonucleoprotein Complex (vRNP) of Lassa (LASV) Arenavirus: LASV Primary Screen - GLuc reporter signal (AID 1347082; calls by dose curve; tested in HEK293 reporter line; also: nearly all actives have a fitted effect of over 60% in size).
Assay [2] in a line: qHTS for Inhibitors of the Functional Ribonucleoprotein Complex (vRNP) of Lassa (LASV) Arenavirus: Viability assay - alamar blue signal for LASV Primary Screen (AID 1347083; calls by dose curve; tested in HEK293 reporter line; also: nearly all actives have a fitted effect of over 80% in size).
Assay [3] is described as follows: qHTS for Inhibitors of the Functional Ribonucleoprotein Complex (vRNP) of Lymphocytic Choriomeningitis Arenaviruses (LCMV): Viability assay - alamar blue signal for LCMV Primary Screen (AID 1347085; calls by dose curve; tested in HEK293 reporter line; also: nearly all actives have a fitted effect of over 80% in size). For orientation: In qHTS, concentration-response curves come from the screen itself.
For assay [4], the target named is Nucleoprotein (Lymphocytic choriomeningitis virus (strain Armstrong)) (UniProt P09992). The assay can be described thus: qHTS for Inhibitors of the Functional Ribonucleoprotein Complex (vRNP) of Lymphocytic Choriomeningitis Arenaviruses (LCMV): LCMV Primary Screen - GLuc reporter signal (AID 1347086). Also: nearly all actives have a fitted effect of over 70% in size.

The values below come from PubChem BioAssay (NCATS).

Results filed as inconclusive are left out. Active and inactive are the calls of the source. Unless noted, calls follow the shape of the full dose curve.
Potency is read from the fitted curve at half-maximal effect.

Sequence of Nucleoprotein (Lymphocytic choriomeningitis virus (strain Armstrong)) (P09992 whole entry, looked up): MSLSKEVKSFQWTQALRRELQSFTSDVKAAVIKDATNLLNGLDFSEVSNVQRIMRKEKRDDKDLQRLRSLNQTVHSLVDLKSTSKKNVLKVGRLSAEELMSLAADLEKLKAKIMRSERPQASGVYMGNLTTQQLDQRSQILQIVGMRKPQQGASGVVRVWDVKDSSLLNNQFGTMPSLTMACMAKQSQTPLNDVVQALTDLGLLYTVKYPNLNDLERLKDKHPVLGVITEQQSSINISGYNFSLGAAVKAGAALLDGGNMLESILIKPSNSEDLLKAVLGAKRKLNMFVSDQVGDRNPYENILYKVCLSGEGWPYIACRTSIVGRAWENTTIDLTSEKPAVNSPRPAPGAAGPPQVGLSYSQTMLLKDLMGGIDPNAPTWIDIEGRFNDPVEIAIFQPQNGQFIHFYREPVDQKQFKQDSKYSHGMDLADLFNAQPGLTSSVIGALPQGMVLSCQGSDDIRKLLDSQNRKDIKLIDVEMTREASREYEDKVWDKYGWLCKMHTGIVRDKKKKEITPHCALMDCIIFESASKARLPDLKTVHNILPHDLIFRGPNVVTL

`CC1=NN(c2ccccc2)C(=O)C1`: the Potency entry in assay [1], in assay [2], in assay [3] and in assay [4] was “inactive” throughout.
Turning to `COc1ncc(-c2ccc3nccc(-c4ccnnc4)c3c2)cc1NS(=O)(=O)c1ccc(F)cc1F`, the Potency in assay [1] is 48.5 nM (active); in assay [2], 9.7 nM (active); in assay [3] it was 17.2 nM (active); in assay [4] it was 34.3 nM (active).
Take `C1Cc2[nH]nc(-c3nn[nH]n3)c2C1`: the Potency result in assay [1], in assay [2], in assay [3] and in assay [4] was “inactive” each time.
With `CC(C)(c1ccc(O)cc1)c1ccc(O)cc1`, the Potency entry in assay [1], in assay [2], in assay [3] and in assay [4] was “inactive” throughout.
`CCN(CC)CCNC(=O)c1ccc(NC(C)=O)cc1`: the Potency entry in assay [1], in assay [2], in assay [3] and in assay [4] was “inactive” in each case.
For `O=[N+]([O-])c1cccc(S(=O)(=O)NCCNS(=O)(=O)c2cccc([N+](=O)[O-])c2)c1`, the Potency result in assay [1], in assay [2], in assay [3] and in assay [4] was “inactive” throughout.
Consider `CCN(CC)CCCCNc1nc2cc(Cl)c(Cl)cc2nc1-c1ccc(-c2cccs2)s1`, for which the Potency result in assay [1], in assay [2], in assay [3] and in assay [4] was “inactive” throughout.
As to `Cc1cc2c(cc1C1(c3ccc(C(=O)O)cn3)CC1)C(C)(C)CCC2(C)C`, the Potency result in assay [1], in assay [2], in assay [3] and in assay [4] was “inactive” each time.
Consider `OCc1c[nH]c2ccccc12`, for which the Potency entry in assay [1], in assay [2], in assay [3] and in assay [4] was “inactive” in each case.
For `CCCCC(CC)COC(=O)c1ccc(N(C)C)cc1` (stereo not drawn), the Potency result in assay [1], in assay [2], in assay [3] and in assay [4] was “inactive” in each case.
For `C=CC(=O)Nc1cc2c(Nc3ccc(F)c(Cl)c3)ncnc2cc1C#CC(C)(C)N1CCN(C)CC1`, the Potency entry in assay [1], in assay [2], in assay [3] and in assay [4] was “inactive” in each case.
For `O=C(O)c1ccccn1`, the Potency result in assay [1], in assay [2], in assay [3] and in assay [4] was “inactive” in each case.
On to `CC(=O)NCCC(=O)N[C@@H](CCC(N)=O)C(=O)N[C@@H](CO)C(=O)N[C@@H](CCC(N)=O)C(=O)N[C@@H](CCC(N)=O)C(=O)N[C@H](C(=O)N[C@@H](Cc1ccccc1)C(=O)N[C@]1(C)CCCCCCC=CCCC[C@@](C)(C(=O)N[C@@H](CCC(N)=O)C(=O)N[C@@H](CC(N)=O)C(N)=O)NC(=O)[C@H](CC(C)C)NC(=O)[C@H](CC(C)C)NC(=O)[C@@H](CCCNC(=N)N)NC(=O)[C@H](Cc2c[nH]c3ccccc23)NC(=O)[C@H](CC(C)C)NC(=O)[C@H](CC(N)=O)NC1=O)[C@H](C)O`, for which the Potency entry in assay [1], in assay [2], in assay [3] and in assay [4] was “inactive” throughout.
For `O=C(O)CCC1CCC(c2cc(F)ccc2F)(S(=O)(=O)c2ccc(Cl)cc2)CC1` (stereo not drawn), the Potency entry in assay [1], in assay [2], in assay [3] and in assay [4] was “inactive” each time.
`O=c1[nH]c(-c2ccc(C(F)(F)F)cc2)nc2c1CSCC2`: the Potency result in assay [1], in assay [2], in assay [3] and in assay [4] was “inactive” throughout.
Take `CCOC(=O)c1cccnc1`: the Potency entry in assay [1], in assay [2], in assay [3] and in assay [4] was “inactive” throughout.
Turning to `C1=CC2C3C=CC(C3)C2C1` (stereo not drawn), the Potency entry in assay [1], in assay [2], in assay [3] and in assay [4] was “inactive” each time.
In the case of `CCC[C@H](NC(=O)C(C#N)=Cc1cccc(Br)n1)c1ccccc1`, the Potency result in assay [1], in assay [3] and in assay [4] was “inactive” each time. The Potency in assay [2] is 34300 nM (active).
Regarding `Cc1nn(Cc2ccccc2Cl)c(C)c1CN(C)CC(O)COc1ccc(Cl)cc1` (stereo not drawn), the Potency result in assay [1], in assay [2], in assay [3] and in assay [4] was “inactive” throughout.
`CCOC(=O)c1c(C)n(C)c2ccc(O)cc12`: the Potency result in assay [1], in assay [2], in assay [3] and in assay [4] was “inactive” each time.
Consider `CCN(CC)CCn1c(=O)c(Cc2ccc(OC)cc2)nc2ccccc21`, for which the Potency result in assay [1], in assay [2], in assay [3] and in assay [4] was “inactive” throughout.
On to `Cc1cn(-c2cc(NC(=O)c3ccc(C)c(Nc4nccc(-c5cccnc5)n4)c3)cc(C(F)(F)F)c2)cn1`, for which the Potency result in assay [1], in assay [2], in assay [3] and in assay [4] was “inactive” throughout.
Take `CC(C)(Sc1ccc(CCN(CCCCC2CCCCC2)C(=O)NC2CCCCC2)cc1)C(=O)O`: the Potency entry in assay [1], in assay [2], in assay [3] and in assay [4] was “inactive” throughout.
As for `COc1c(N2CCNC(C)C2)c(F)cc2c(=O)c(C(=O)O)cn(C3CC3)c12` (stereo not drawn), the Potency entry in assay [1], in assay [2], in assay [3] and in assay [4] was “inactive” throughout.
In the case of `CO[C@H]1C=CC=C(C)C(=O)NC2=CC(=O)C(NCCN(C)C)=C(C[C@@H](C)C[C@H](OC)[C@@H](O)[C@@H](C)C=C(C)[C@@H]1OC(N)=O)C2=O`, the Potency in assay [1] was 685 nM (active); in assay [2] it was 611 nM (active); in assay [3] it was 544 nM (active); in assay [4] it was 306 nM (active).
As for `Cn1c(Nc2ccc(C(F)(F)F)cc2)nc2cc(Oc3ccnc(-c4ncc(C(F)(F)F)[nH]4)c3)ccc21`, the Potency in assay [1] was 21700 nM (active); in assay [2], 2430 nM (active); in assay [3], 8630 nM (active). Moreover, in assay [4], the Potency entry was “inactive”.
On to `CC(C)C(C)(C)C(C)(C)C(C)(C)S`, for which the Potency result in assay [1], in assay [2], in assay [3] and in assay [4] was “inactive” in each case.
In the case of `CN1[C@@H]2CC[C@H]1CC(OC(=O)C(O)c1ccccc1)C2` (stereo partly drawn), the Potency entry in assay [1], in assay [2], in assay [3] and in assay [4] was “inactive” throughout.
Turning to `CS(=O)(=O)Oc1ccc2c(NC(N)=O)c(C(=O)c3ccc(Cl)cc3Cl)oc2c1`, the Potency entry in assay [1] and in assay [4] was “inactive” in each case. In addition, the Potency in assay [2] and in assay [3] was 27300 nM (active) in each case.
`CC(C)(C)NCC(O)c1ccc(O)c(CO)c1` (stereo not drawn): the Potency entry in assay [1], in assay [2], in assay [3] and in assay [4] was “inactive” throughout.
Take `Cc1c(C)c2c(c(C)c1OC(=O)c1cccnc1)CC[C@@](C)(CCC[C@H](C)CCC[C@H](C)CCCC(C)C)O2`: the Potency entry in assay [1], in assay [2], in assay [3] and in assay [4] was “inactive” in each case.
In the case of `CCCCCN(CCC12CC3CC(CC(C3)C1)C2)C(=O)NCCCc1ccncc1`, the Potency entry in assay [1], in assay [2], in assay [3] and in assay [4] was “inactive” throughout.
